# High-throughput results deposited in PubChem by National Center for Advancing Translational Sciences (NCATS).
# ATXN2 expr inh: inhibitors of ATXN2 expression | AID 1745845 | HEK-293 ATXN2-luciferase reporter, luminescence, 24 h | Potency, µM (top dose mostly 57 µM), without a hit: at the highest dose activity change, negative = inhibition, most hits filed as inhibitors | actives 0.72% (n = 360,000); further: on the % scale 0 is the no-effect control and ±100 the full control effect; nearly all actives have a fitted effect of over 55% in size
#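 qHTS (up to 57 uM final) was run with 24 h compound exposure of reporter cells at 37 °C. Each well was multiplexed: SteadyGlo luminescence measured ATXN2-luciferase expression after a fluorogenic Gly-Phe-AFC viability readout (25 uM final).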
# KB-3-1 cytotox: kills parental KB-3-1 adenocarcinoma cells. KB-3-1 viability, CellTiter-Glo ATP luminescence, 72 h. Potency, µM (top dose mostly 46.1 µM), most hits filed as cytotoxic. actives 1.4% (n = 400,000). AID 1347075; further: on the % scale 0 is the no-effect control and ±100 the full control effect; nearly all actives have a fitted effect of over 60% in size
#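 KB-3-1 parental drug-naive adenocarcinoma cells in DMEM/10% FBS, incubated 72 h at 37 C with pin-transferred compounds across a concentration series. Viability by CellTiter-Glo luminescence; concentration-response curves fitted after normalization.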
# KB-V1 cytotox: kills drug-selected multidrug resistant KB-V1 cells; KB-V1 MDR cells viability, CellTiter-Glo, 72 h; Potency, µM (top dose mostly 46.1 µM), most hits filed as cytotoxic; actives 3.4% (n = 400,000); further: on the % scale 0 is the no-effect control and ±100 the full control effect; nearly all actives have a fitted effect of over 60% in size
#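 Cytotoxicity toward P-gp-expressing KB-V1 cells was determined as loss of CellTiter-Glo luminescence after 72 h at 37 degrees C. Compounds were tested in quantitative HTS format across a concentration range, with curves fitted to normalized data.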
# ATXN viability: cell viability loss in ATXN counter-screen; S2 cells (HEK-293 line with an ATXN2-luciferase reporter) viability, CellTiter-Fluor protease fluorescence, 24 h; Potency, µM (highest dose often 56.7 µM), hits mostly cytotoxic; actives 0.49% (n = 400,000); AID 651635; further: nearly all actives have a fitted effect of over 40% in size
# HT1080NT lethal: kills 2HG-producing HT-1080-NT fibrosarcoma cells. HT-1080-NT fibrosarcoma viability, CellTiter-Glo ATP luminescence, 48 h. actives 1.6% (n = 360,000). Potency, µM (top dose mostly 46.1 µM), inactives show at the highest dose activity, negative = less viability, hits mostly cytotoxic;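 further: NT is the 2HG producing partner of a matched IDH1 knockdown line; 0% = DMSO-treated cells and -100% = media-only wells without cells; nearly all actives have a fitted effect of over 55% in size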
#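 HT-1080-NT; 750 cells/well; 5% FBS RPMI; 48 h compound, 37 degrees C; CellTiter-Glo luminescence; curve fitting and curve-class assignment.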
# HT1080 IDH1KD tx: HT-1080 IDH1 knockdown cell toxicity (counter line); Potency, µM (top dose mostly 46.1 µM), for inactives: top-dose activity, negative = toxicity, most hits filed as cytotoxic; actives 2% (n = 360,000); HT-1080 IDH1 knockdown viability, ATP luminescence, 48 h;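 further: 0% = DMSO wells and -100% = cell-free medium wells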
#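 Cytotoxicity counter-line: IDH1KD HT-1080, 48 h, CellTiter-Glo. Curves classed by r2, magnitude and activity.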
# * = called active by the depositor; i = inactive; u = inconclusive; x = not tested or not shown. Hits are enriched below; roughly 6.2% of the tested compounds scored in any of these assays. The call rests on the fitted dose curve; in most records, active means well fitted curve in the direction sought with a large enough effect; inconclusive means small, poorly fitted or top-dose-only effect, or another doubt; inactive means no such curve, though single readings can be large; an effect the other way counts as inactive or inconclusive. Potency means the concentration at half of the fitted maximal effect.
SMILES,ATXN2 expr inh,KB-3-1 cytotox,KB-V1 cytotox,ATXN viability,HT1080NT lethal,HT1080 IDH1KD tx
O=C(CN1C(=O)S/C(=C/C=C/c2ccccc2)C1=O)Nc1ccc(C(=O)O)cc1,30.7%,i,i,i,6.5%,0.7%
Cc1[nH]n(-c2ccccc2)c(=O)c1C(=O)c1ccc([N+](=O)[O-])cc1,-31.1%,i,u,u,-13.8%,-10.8%
N#CCCN(C(=O)COC(=O)c1cccc(S(=O)(=O)N2CCCC2)c1)c1ccc(F)cc1,-2.8%,i,i,u,6.5%,9.7%
CC1=CC(C)(C)N2C(=O)C3(C(C#N)=C(N)OC4=C3C(=O)CCC4)c3c(C)c(C)cc1c32 (stereo unspecified),-12.4%,i,i,i,-8.8%,-13.3%
N#Cc1c(NC(=O)CSc2ncn[nH]2)sc2c1CCCCC2,u,i,4.11µM*,u,u,u
CCn1c2ccccc2c2cc(/C=N/NC(=O)c3cccc(C)c3)ccc21,u,u,5.8µM*,i,-3.6%,u
COc1ccc([C@H]2CC(=O)C=C(c3cc(Cl)ccc3C)C2)cc1,8.8%,i,i,i,-13.7%,-9.9%
CCOC(=O)/C(C#N)=C/c1c(OCC)n(CC)c2ccccc12,-18.0%,i,7.31µM*,i,3.6%,-1.1%
O=C(NCCc1ccccc1)c1c[nH]c2ccccc2c1=O,x,i,u,i,-3.4%,-8.0%
COc1ccc(-n2c(=O)c3c4c(sc3n(Cc3c(F)cccc3Cl)c2=O)CN(C(C)=O)CC4)cc1OC,-2.8%,i,i,i,x,x
O=C(CSc1ccccn1)Nc1nc2ccccc2s1,98.2%,i,i,i,-1.6%,-2.1%
Cc1cc(Cl)ccc1OCC(=O)N1CCCN(C(=O)COc2ccc(Cl)cc2C)CC1,-28.9%,u,5.8µM*,i,-17.6%,-28.1%
CCCC(=O)NC1=C(Cl)C(=O)c2ccccc2C1=O,-19.3%,u,u,x,u,7.31µM*
CCc1ccc(C(=O)c2cn(CC(=O)Nc3ccc(OC)c(Cl)c3)c3nc(C)ccc3c2=O)cc1,1.8%,i,u,i,x,x
CCc1ccc(Sc2cc(C(=O)NCCCN3CCC(C)CC3)c3ccccc3n2)cc1,u,i,i,i,x,x
COC(=O)c1ccc(Cl)cc1NC(=O)Nc1nnc(N(C)C2CCCCC2)s1,x,i,i,x,x,x
CC1CCN(S(=O)(=O)c2ccc(NC(=O)Cn3nnc(-c4ccccc4)n3)cc2)CC1,-33.1%,u,14.6µM*,i,u,u
Cc1ccc(NC(=O)C[n+]2cc(-c3ccccc3)n3c2CCC3)cc1,x,u,i,i,8.9%,-11.3%
CSc1nnc(CCNC(=O)/C=C/c2cccc(F)c2)n1-c1ccc(F)cc1,x,x,x,i,x,x
CCOCCCNc1nc2c(S(=O)(=O)c3ccc(CC)cc3)nnn2c2ccc(Cl)cc12,6.8%,i,i,i,x,x
N#Cc1ccc2c(c1)nnn2-c1ccccc1,8.1%,i,9.2µM*,i,9.1%,7.2%
COc1ccc(NC(=O)CC2CC3CCC2C3)cc1S(=O)(=O)N1CCOCC1 (stereo unspecified),-11.7%,i,13µM*,u,15.7%,6.0%
Cc1ccc(O)c(/C=N/NC(=O)Cc2ccc(Cl)cc2)c1,x,i,i,i,u,13µM*
CC1(C)Cc2c(c(N3CCCCC3)[nH]c(=S)c2C#N)CS1,24.5%,i,11.6µM*,i,5.1%,13.9%
CCn1cc(Cl)c(C(=O)N2N=C3/C(=C/c4cccs4)CCCC3C2c2cccs2)n1 (stereo unspecified),-14.5%,u,20.6µM*,u,u,-29.2%
SMILES,ATXN2 expr inh,KB-3-1 cytotox,KB-V1 cytotox,ATXN viability,HT1080NT lethal,HT1080 IDH1KD tx
COc1ccc(C(C(=O)Nc2ccc(C(C)C)cc2)N(C)C(=O)Cc2cccs2)cc1 (stereo unspecified),-8.4%,i,i,i,x,x
Cc1ccc(S(=O)(=O)N2CCN(C(=O)c3cc(-c4cccs4)nn3-c3ccccc3)CC2)cc1,-21.4%,i,4.61µM*,i,-0.5%,-0.2%
COc1ccccc1OCC(=O)NCC(c1ccc(Cl)cc1)N1CCOCC1 (stereo unspecified),-6.8%,i,i,u,x,x
COc1cc(OC)c2c(-c3cccc(-c4cccc(C)c4)c3)cc(=O)oc2c1,-19.0%,i,i,i,u,5.8µM*
CN(C(=O)CSc1nc2ccccc2n1Cc1cccc(C(F)(F)F)c1)c1ccccc1,u,i,i,u,x,x
COc1ccc(CNC(=O)/C=C/c2ccccc2[N+](=O)[O-])cc1,x,i,i,i,-16.1%,1.5%
CCOc1ccc(N=Nc2c(=O)[nH]n3c(=O)cc(C)[nH]c23)cc1,-6.1%,23.1µM*,u,i,u,u
O=C1NC(Cc2ccc(O)cc2)c2nc3ccc(F)cc3c(=O)n2-c2cc3ccccc3cc21 (stereo unspecified),u,13µM*,u,14.1µM*,11.6µM*,16.4µM*
O=C(C[n+]1cc(-c2ccccc2)n2c1CCCCC2)c1ccc(Cl)cc1,10.9%,u,i,i,-1.9%,-2.7%
COc1ccc(Sc2nc(-c3ccccn3)ncc2OC)cc1,22.4µM*,i,u,u,u,u
O=C(Nc1ccc2nc(-c3ccccc3)[nH]c2c1)c1ccco1,35.9%,u,i,i,-19.0%,-24.4%
Cc1ccc(-c2cc(C(F)F)n3ncc(C(=O)N4CCc5ccccc54)c3n2)cc1,x,i,5.8µM*,u,2.91µM*,2.31µM*
CCN1CCN(c2ccc(NC(=O)c3cccc(OCc4ccccc4)c3)cc2)CC1,-1.1%,u,u,i,-24.2%,u
Cc1ccccc1NC(=S)NC(=O)CCc1ccccc1,0.8%,i,u,i,10µM*,u
COc1cc(NC(=O)c2cccnc2)ccc1NC(=O)c1ccccc1Cl,-0.6%,i,i,i,13.0%,0.0%
COc1ccc(CCNC(=O)CSc2cc(=O)n(C)c3ccccc23)cc1OC,-9.1%,i,i,i,x,x
COC(=O)CCSc1cc(NCCOC(C)=O)c([N+](=O)[O-])c2nonc12,4.3%,i,i,i,20.6µM*,u
O=C(Nc1nnc(-c2ccc(Cl)cc2)o1)C1=COCCO1,5.7%,i,8.2µM*,i,-0.5%,-1.2%
